Shown are actives, neighbours in structure and some others; about 1.9% of the full set was active somewhere.
H9c2 protect: myocardial damage modulation in H9c2 cells; protection from H2O2 cell death, % at 20 µM; hit rate 0.63% among 360,000; AID 588492; H9c2 cardiomyocytes, H2O2 injury protection, ATPLite, 2 h;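 active means compounds giving at least 50% protection of heart cells from peroxide-induced death in the single-dose screen, raw or plate-pattern-corrected value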
PP5 inh: inhibitors of human protein phosphatase 5 (PP5); hit rate 0.18% among 320,000; P53041; purified PP5c, OMFP substrate fluorescence; inhibition, % at 6.7 µM;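 active means inhibition above the campaign's mean inhibition across all tested compounds plus 3 SD, cut at about 9.5% in these data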
PP1 inh: blocks human PP1-alpha phosphatase, a PP5 counter-screen; AID 2235; inhibition, % at 6.7 µM; hit rate 0.9% among 320,000; purified PP1alpha, OMFP fluorescence;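 active means inhibition above the mean inhibition of all tested compounds plus 3 SD, computed separately for each screening campaign, cut at about 15% in these data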
ATG4B inhibitor: inhibitors of human ATG4B cysteine protease; ATG4B cleavage of LC3-PLA2, NBD-HPC fluorescence, 1 h; inhibition, % at 8.33 µM; Q9Y4P1; hit rate 0.51% among 340,000; in the data active means inhibition above about 40%
Target sequence (Q9Y4P1 whole entry, looked up): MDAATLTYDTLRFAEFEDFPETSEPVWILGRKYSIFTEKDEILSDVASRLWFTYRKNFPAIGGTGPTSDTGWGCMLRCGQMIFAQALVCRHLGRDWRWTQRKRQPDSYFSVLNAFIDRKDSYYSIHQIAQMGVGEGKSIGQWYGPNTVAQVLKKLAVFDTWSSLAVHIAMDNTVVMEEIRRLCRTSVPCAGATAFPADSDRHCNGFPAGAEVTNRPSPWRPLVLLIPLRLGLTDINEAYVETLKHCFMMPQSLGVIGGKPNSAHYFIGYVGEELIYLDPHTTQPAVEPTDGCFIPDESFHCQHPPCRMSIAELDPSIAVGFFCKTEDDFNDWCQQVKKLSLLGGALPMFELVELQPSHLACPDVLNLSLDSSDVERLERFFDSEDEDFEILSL
Hits are given with their value.

What do the screens show for `CCCc1cc2c(cc1NC(=O)c1ccc(Br)cc1)OCO2`?
H9c2 protect: 56; PP5 inh: inactive; PP1 inh: inactive; ATG4B inhibitor: inactive

What do the screens show for `Cc1c(C(=O)NCC2COc3ccccc3O2)oc2ccc(S(=O)(=O)N3CCOCC3)cc12` (centres undefined)?
H9c2 protect: 60.0; PP5 inh: inactive; PP1 inh: inactive; ATG4B inhibitor: inactive

What do the screens show for `O=c1cc(O)nc(SC23CC4CC(CC(C4)C2)C3)[nH]1`?
H9c2 protect: inactive; PP5 inh: inactive; PP1 inh: 15.6; ATG4B inhibitor: inactive

How did O=C(O)c1cc(S(=O)(=O)NC23CC4CC(CC(C4)C2)C3)ccc1Cl do in these assays?
H9c2 protect: inactive; PP5 inh: inactive; PP1 inh: inactive; ATG4B inhibitor: inactive

Results for O=c1cc(-c2cccnc2)oc2c1ccc1ccccc12 ?
H9c2 protect: 75.9; PP5 inh: inactive; PP1 inh: inactive; ATG4B inhibitor: inactive

What do the screens show for `CN(Cc1cccc(Cl)c1Cl)CC(O)COc1ccccc1` (centres undefined)?
H9c2 protect: inactive; PP5 inh: inactive; PP1 inh: inactive; ATG4B inhibitor: inactive

Results for Cc1cccc(-n2c(SCc3cc(=O)n4ccsc4n3)nc3ccccc3c2=O)c1 ?
H9c2 protect: 67; PP5 inh: inactive; PP1 inh: inactive; ATG4B inhibitor: inactive

Results for Cc1ccccc1C[n+]1cccc2ccccc21 ?
H9c2 protect: inactive; PP5 inh: inactive; PP1 inh: inactive; ATG4B inhibitor: inactive

Results for Cc1ccc(C)c(S(=O)(=O)N2CCN(C(=O)Cn3[nH]c(=O)c4ccccc4c3=O)CC2)c1 ?
H9c2 protect: 61; PP5 inh: inactive; PP1 inh: inactive; ATG4B inhibitor: inactive

How did CCc1c(C(=O)NNC(=O)Nc2ccc3c(c2)OCO3)csc1C do in these assays?
H9c2 protect: inactive; ATG4B inhibitor: inactive

Results for CCCc1nnc(NC(=O)C2CC(=O)N(C3CCCC3)C2)s1 (centres undefined) ?
H9c2 protect: inactive; PP5 inh: inactive; PP1 inh: inactive; ATG4B inhibitor: inactive

How did O=S(=O)(Cc1cc(NCc2ccccc2)nc(-c2ccncc2)n1)c1ccccc1 do in these assays?
H9c2 protect: inactive; PP5 inh: inactive; PP1 inh: inactive; ATG4B inhibitor: inactive

What do the screens show for `COc1ccccc1-n1c(SCC(=O)NCc2ccc3c(c2)OCO3)nc2cc([N+](=O)[O-])ccc21`?
H9c2 protect: 107.0; PP5 inh: inactive; PP1 inh: inactive; ATG4B inhibitor: inactive

What do the screens show for `CCn1c(/C=C/c2ccc(O)c(O)c2)nc2ccccc2c1=O`?
H9c2 protect: 70; ATG4B inhibitor: inactive

How did COc1ccc(C(C(=O)NC2CCCCC2)N(C(=O)Cc2c[nH]c3ccccc23)c2ccccc2C)cc1OC (centres undefined) do in these assays?
H9c2 protect: inactive; PP5 inh: inactive; PP1 inh: inactive; ATG4B inhibitor: inactive

What do the screens show for `CCOc1ccc(/C=N/NC(=O)C(O)c2ccccc2)c(O)c1` (centres undefined)?
H9c2 protect: 52; PP5 inh: inactive; PP1 inh: inactive; ATG4B inhibitor: inactive

What do the screens show for `COc1ccc(C(=O)c2ccc([N+](=O)[O-])cc2)c(OC)c1OC`?
H9c2 protect: inactive; ATG4B inhibitor: inactive

Results for COc1cc(/C=C2\SC(N)=NC2=O)ccc1OCC(=O)Nc1ccccc1C ?
H9c2 protect: 54; PP5 inh: inactive; PP1 inh: inactive; ATG4B inhibitor: inactive

How did CC(/C=C/c1ccccc1)=N/NC(=O)c1cc([N+](=O)[O-])cc([N+](=O)[O-])c1 do in these assays?
H9c2 protect: 65; PP5 inh: inactive; PP1 inh: inactive; ATG4B inhibitor: inactive

How did CN(Cc1ccccc1)C(=O)c1[nH]cnc1C(=O)Nc1ccon1 do in these assays?
H9c2 protect: inactive; PP5 inh: inactive; PP1 inh: inactive; ATG4B inhibitor: inactive

Results for Oc1cc(-c2ccncc2)cc2cccnc12 ?
H9c2 protect: inactive; ATG4B inhibitor: inactive

How did CCC(=O)Nc1ccc(C(=O)CSc2nnc(-c3ccc(NS(=O)(=O)CC)cc3)o2)cc1OC do in these assays?
H9c2 protect: inactive; PP5 inh: inactive; PP1 inh: 17; ATG4B inhibitor: inactive

What do the screens show for `COC(=O)c1ccc(NC(=O)COc2ccc(C3C(C#N)=C(N)Oc4c3ccc3ccccc43)cc2OC)cc1` (centres undefined)?
H9c2 protect: inactive; PP5 inh: inactive; PP1 inh: 15.9; ATG4B inhibitor: inactive

Results for CCOc1ccccc1NC(=O)CSc1ccc([N+](=O)[O-])cc1 ?
H9c2 protect: inactive; PP5 inh: inactive; PP1 inh: inactive; ATG4B inhibitor: inactive

Results for Cc1ccc(S(=O)(=O)Nc2cccc(S(=O)(=O)N3CCCC3)c2)cc1C ?
H9c2 protect: inactive; ATG4B inhibitor: inactive

What do the screens show for `N#C/C(=C\c1ccc(O)c(O)c1)C(=O)NCCc1ccccc1`?
H9c2 protect: 77.2; PP5 inh: inactive; PP1 inh: inactive; ATG4B inhibitor: inactive

How did Clc1ccc(-c2nc3ccccc3[nH]2)cn1 do in these assays?
H9c2 protect: inactive; PP5 inh: inactive; PP1 inh: inactive; ATG4B inhibitor: inactive

Results for CCCc1nnc(NS(=O)(=O)c2ccc(C)cc2)o1 ?
H9c2 protect: inactive; ATG4B inhibitor: inactive

What do the screens show for `CC(Sc1cccc[n+]1[O-])C(=O)NC1CCCCC1C` (centres undefined)?
H9c2 protect: inactive; ATG4B inhibitor: inactive

Results for CCc1cccc(CC)c1NC(=O)CCCSc1nc2ccccc2s1 ?
H9c2 protect: inactive; PP5 inh: inactive; PP1 inh: inactive; ATG4B inhibitor: inactive

How did Cc1ccccc1-n1c(SCC(=O)N/N=C/C=C/c2ccccc2[N+](=O)[O-])nc2ccccc2c1=O do in these assays?
H9c2 protect: inactive; PP5 inh: inactive; PP1 inh: 16.9; ATG4B inhibitor: inactive

Results for CC1CCN(S(=O)(=O)c2ccc(NC(=O)Cn3nnc(-c4ccccc4)n3)cc2)CC1 ?
H9c2 protect: inactive; PP5 inh: inactive; PP1 inh: 17.2; ATG4B inhibitor: inactive

Results for C=CCc1cccc(/C=N/NC(=O)c2ccc3nc[nH]c3c2)c1O ?
H9c2 protect: 50; PP5 inh: inactive; PP1 inh: inactive; ATG4B inhibitor: inactive

What do the screens show for `Cc1nnc(N2CCC(C(=O)N3CCCCC3)CC2)c2nn(-c3ccc(Cl)cc3)c(C)c12`?
H9c2 protect: inactive; PP5 inh: inactive; PP1 inh: inactive; ATG4B inhibitor: 53

How did CCc1ccccc1N1CC(C(=O)N2Cc3ccccc3CC2C(N)=O)CC1=O (centres undefined) do in these assays?
H9c2 protect: inactive; ATG4B inhibitor: inactive

What do the screens show for `O=C(NN1C(=O)/C(=C/C=C/c2ccccc2)SC1=S)c1ccncc1`?
H9c2 protect: inactive; PP5 inh: inactive; PP1 inh: inactive; ATG4B inhibitor: inactive

Results for COc1ccc(C)c2sc(N(CCCN(C)C)C(=O)c3ccc(S(=O)(=O)N4CCc5ccccc5C4)cc3)nc12 ?
H9c2 protect: inactive; PP5 inh: inactive; PP1 inh: inactive; ATG4B inhibitor: inactive

What do the screens show for `C(=C\c1ccccc1)/CSc1nnc(-c2ccncc2)n1Cc1ccco1`?
H9c2 protect: inactive; PP5 inh: inactive; PP1 inh: inactive; ATG4B inhibitor: inactive

Compound activity (PubChem)
